Arbovirus anti – blocks arbovirus infection. arbovirus infection cell-based antiviral screen. inhibition, % at 10 µM. actives 0.37% (n = 200,000). AID 1251; in the data active = inhibition above about 30%
KCC2 mod – KCC2 (human) Cl- transport modulation. Q9H2X9. KCC2 cells, thallium flux FluoZin-2 fluorescence. B-score of Tl+ flux slope (higher = more flux/activation; lower = inhibition) at 10 µM. actives 2.2% (n = 190,000);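 active = thallium flux slope and its plate-corrected score both differing from the plate sample mean at a set confidence after two filtering rounds, in either direction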;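 note: slope of fluorescence scaled to starting intensity during 10 to 20 s after thallium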
HSV augment – increases HSV replication in cells; maximum fold increase; HSV replication augmentation in cells, fold increase; actives 0.005% (n = 220,000); in the data active = maximum fold increase above about 1.5; inconclusive = no clear call, values can overlap the other calls; tested in PC3 cells
Measles CPE – protection of cells from measles virus; Measles virus-infected cells, CPE protection, absorbance; protection (pct of control), % at 4 µM; actives 1.5% (n = 140,000); in the data active = protection mostly above about 24%, no sharp cut-off; inactive = mostly below about 26%
ROMK primary – modulators of human ROMK potassium channel; P48048; AID 1918; B-score at 10 µM; Tet-inducible ROMK, thallium flux fluorescence; actives lie on both sides; actives 2% (n = 130,000);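 active = signal ratio slope over the read window, or its plate-corrected B-score, at least 3 SD from the plate mean, either direction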;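 note: B-score of the F/F0 ratio slope over 7 to 12 s after thallium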
Target sequence (P48048 whole entry, looked up): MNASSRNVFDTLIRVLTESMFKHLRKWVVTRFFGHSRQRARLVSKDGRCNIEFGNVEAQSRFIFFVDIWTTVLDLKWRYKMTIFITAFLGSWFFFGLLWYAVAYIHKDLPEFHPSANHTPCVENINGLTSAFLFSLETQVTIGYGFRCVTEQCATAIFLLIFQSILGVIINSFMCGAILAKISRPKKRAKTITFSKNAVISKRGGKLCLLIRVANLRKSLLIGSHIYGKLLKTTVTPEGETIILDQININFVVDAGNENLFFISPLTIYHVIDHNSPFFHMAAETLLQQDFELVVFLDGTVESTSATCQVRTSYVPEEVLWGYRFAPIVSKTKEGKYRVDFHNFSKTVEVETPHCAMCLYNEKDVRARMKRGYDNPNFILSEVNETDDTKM
KCC2 sec1 – KCC2 (human) modulation, secondary assay; shares compounds with KCC2 mod; HEK293-KCC2, thallium flux, FluoZin2 fluorescence; stronger effect = higher value; normalised thallium flux (F/F0 slope) at 10 µM; actives 15% (n = 3,700); AID 1713;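 active = thallium flux slope above the same plate's solvent-only control mean plus 3 SD; inconclusive = the two replicate wells disagree; inactive = no significant difference from solvent-only control wells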
KCC2 bumet counter – thallium flux despite bumetanide block in KCC2 cells, secondary assay 3; shares compounds with KCC2 mod; HEK293-KCC2 + bumetanide/ouabain, thallium flux FluoZin2; stronger effect = higher value; normalized thallium flux at 10 µM; actives 49% (n = 3,700); AID 1714;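 active = thallium entry rate above the same plate's blocked-transporter control wells by more than 3 SD; inconclusive = the two repeat wells disagree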;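 note: raw slope of fluorescence over initial fluorescence between 10 and 20 s after thallium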
KCC2 secondary2 – KCC2 (human) modulation, second secondary assay | actives 23% (n = 3,700) | normalized thallium flux at 10 µM | HEK293-KCC2, thallium flux FluoZin2 fluorescence; actives lie on both sides; F/F0 rise rate, 10–20 s post-thallium | shares compounds with KCC2 mod;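 active = thallium flux slope more than 3 SD above or below the plate's solvent-only control mean, mostly below; inconclusive = the two repeat wells disagreed; inactive = no significant shift from solvent-only controls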;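 note: raw slope with 0.1% DMSO as baseline and bumetanide as block control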
HEK293 Tl flux – parental HEK flux effect, counter-screen; AID 1716; shares compounds with KCC2 mod; thallium flux rate (normalised fluorescence) at 10 µM; actives 46% (n = 3,700); HEK293 parental cells, thallium flux FluoZin2, ouabain; baseline-ratio fluorescence slope, 10–20 s after thallium;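 active = thallium flux rate significantly above the same plate's solvent-only control wells, beyond their mean plus 3 SD; inconclusive = the two replicate wells gave conflicting results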
KCC2 retest ouab – KCC2 (human) modulation, ouabain retest; shares compounds with KCC2 mod; HEK293-KCC2, thallium flux FluoZin2 fluorescence; bidirectional: low = inhibitor, high = activator; raw Tl+ flux slope (below DMSO = inhibition, above = activation) at 10 µM; actives 48% (n = 3,700);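 active = thallium flux slope beyond 3 SD from same-plate DMSO control mean in most replicates, usually higher, sometimes lower; inconclusive = repeat tests gave conflicting results; inactive = no significant difference from controls in most replicates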;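 note: slope of initial-normalized fluorescence between seconds 10 and 20 after thallium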
HEK counter2 – acts in parental HEK cells, second KCC2 counter-screen; shares compounds with KCC2 mod; HEK293 parental, thallium flux FluoZin-2 fluorescence slope; thallium flux slope at 10 µM; actives 33% (n = 3,700); AID 1718;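 active = thallium flux slope above the same plate's solvent-control mean plus 3 SD in both duplicate wells; inconclusive = duplicate wells that disagreed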;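 note: run without ouabain in cells lacking the KCC2 cotransporter; slope of fluorescence scaled to its starting value between 10 and 20 s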
* hit, by the source's call; i = inactive; ? = inconclusive; nt = no result given. Shown are actives, neighbours in structure and some others; about 4% of the full set was active somewhere.

SMILES	Arbovirus anti	KCC2 mod	HSV augment	Measles CPE	ROMK primary	KCC2 sec1	KCC2 bumet counter	KCC2 secondary2	HEK293 Tl flux	KCC2 retest ouab	HEK counter2
CC(C)Cn1c(-c2csc(C(C)C)c2)n[nH]c1=S	8	21*	i	nt	-1.1	0.015*	0.08*	0.035	0.032*	0.056*	0.012*
COc1ccccc1C(=O)NNC(=O)C(=O)NC(C)(C)C	7	34*	i	nt	nt	0.0057	0.042*	0.044*	0.03*	0.043*	0.029*
N#CC1=C(N)C(C#N)(C#N)[C@H](c2ccoc2)[C@H]2CN(Cc3ccccc3)CC=C12	-19	i	?	12	nt	nt	nt	nt	nt	nt	nt
Cc1onc(-c2ccccc2)c1C(=O)O/N=C(\N)c1ccc([N+](=O)[O-])o1	nt	nt	i	nt	nt	nt	nt	nt	nt	nt	nt
COc1ccc(-c2cc(CCCC(=O)NCCc3cc(OC)ccc3OC)no2)cc1	5	-4.7*	nt	5	0.42	0.0071	0.0042	0.031	0.0071	0.017	0.011
O=C(CSc1nnnn1Cc1ccccc1)Nc1ccc2c(c1)OCCO2	5	-5.1*	i	3	-0.74	0.0064	0.005	?	0.0072	?	0.011
Cc1ccc(Nc2nc(=O)c3cccnc3s2)c(Br)c1	nt	29*	i	nt	nt	0.0075	0.038*	?	0.02*	0.038*	0.021*
O=C(O)c1ccc2c3c(cccc13)C(=O)N(c1ccccc1)C2=O	-3	1	i	nt	0.074	nt	nt	nt	nt	nt	nt
N#CCN1C(=O)C2CCCN2c2ccc(S(=O)(=O)N3CCOCC3)cc21 (stereo unspecified)	12	-0.19	i	nt	-0.42	nt	nt	nt	nt	nt	nt
COc1ccc2[nH]c3c(NCCN4CCCCC4)ncnc3c2c1	10	-5.2*	i	10	nt	0.0068	0.0046	0.028	0.0073	0.019	0.011
O=C(NC(=S)N1CCN(Cc2ccccc2)CC1)c1ccco1	-1	0.94	i	nt	-0.6	nt	nt	nt	nt	nt	nt
O=C(Nc1ccc(-n2cccc2)cc1)C1CC1	-4	-1.2	i	nt	0.075	nt	nt	nt	nt	nt	nt
CCOc1ccc(N2CC(C(=O)Nc3cccc(S(=O)(=O)NC4=NCCC4)c3)CC2=O)cc1 (stereo unspecified)	nt	1.8	i	nt	nt	nt	nt	nt	nt	nt	nt
CC1(C(=O)NCCCNc2ncc(C(F)(F)F)cc2Cl)C=CC2(CCCCC2)N1C(=O)c1ccccc1 (stereo unspecified)	nt	nt	i	nt	nt	nt	nt	nt	nt	nt	nt
O=C(c1cc2ccccc2oc1=O)N(Cc1cccc(Br)c1)C1CCS(=O)(=O)C1 (stereo unspecified)	nt	-1.2	i	nt	nt	nt	nt	nt	nt	nt	nt
CS(=O)(=O)Nc1ccc(C(=O)N2CCN(c3ccccc3)CC2)cc1	7	0.22	i	42*	nt	0.0077	0.0043	0.027	0.0078	0.018	0.0098
COC(=O)c1cnc(NNC(=O)c2ccc([N+](=O)[O-])cc2)nc1C(F)(F)F	nt	3.5*	i	nt	nt	0.0092	0.011*	0.032	?	0.021	0.011
COC(=O)C1=C[C@@H](C(=O)OC)[C@@H]2C3=C(C(=O)C2(C)C)[C@H](C)n2c(=O)n(-c4ccccc4)c(=O)n2[C@@H]3C1	nt	nt	i	nt	nt	nt	nt	nt	nt	nt	nt
O=C(/C=N/O)NCc1cccnc1	2	-1.3	i	2	nt	nt	nt	nt	nt	nt	nt
O=C(O)CCn1c(-c2ccccc2)cc2ccccc21	2	-6.4*	i	nt	0.69	0.0066	0.007	0.028	0.007	0.013*	0.0096
O=C(NC(=S)Nc1cccc2ncccc12)c1ccccc1	1	4.5*	i	nt	-0.09	0.0059	0.01*	0.03	0.011*	0.021	?
CCC1CCCCN1C(=S)NC(=O)c1cccs1 (stereo unspecified)	-3	63*	i	nt	1.9	0.036*	0.1*	0.086*	0.088*	0.088*	0.087*
COc1cccc(CNC(=O)c2cc3oc4ccccc4c3n2C)c1OC	0	7.5*	i	72*	nt	0.0091	0.0061	0.036	0.0044	0.02	0.012
Cc1[nH]c(=S)c(C#N)c2c1CCCC2	1	3.8*	i	nt	0.9	0.0088	0.0086*	0.035	0.011*	0.021	0.011
Cc1cccc(NC(=S)NC(C)C(c2cccs2)N2CCN(C)CC2)c1C (stereo unspecified)	nt	0.44	i	nt	-0.88	nt	nt	nt	nt	nt	nt
SMILES	Arbovirus anti	KCC2 mod	HSV augment	Measles CPE	ROMK primary	KCC2 sec1	KCC2 bumet counter	KCC2 secondary2	HEK293 Tl flux	KCC2 retest ouab	HEK counter2
COc1cc(/C=N/NC(=O)c2cccc([N+](=O)[O-])c2)ccc1OCc1ccccc1	0	-0.05	i	2	nt	nt	nt	nt	nt	nt	nt
O=C(NC(=S)Nc1cccnc1Cl)c1ccco1	7	25*	i	nt	1	0.02*	0.051*	0.04	?	0.043*	?
COc1cc(/C=N/n2nnnc2Nc2ccccc2)cc(OC)c1OC	3	0.87	i	5	1.3	nt	nt	nt	nt	nt	nt
Cc1sc2c(c1C)c(=O)nc1n2Cc2ccccc2-1	-4	nt	nt	3	-0.096	0.0087	0.0062	0.03	0.008	0.019	0.011
O=C(Oc1c(-c2ccccc2)oc2ccccc2c1=O)c1ccccc1	0	nt	nt	14	0.039	0.014*	0.068*	0.036	?	0.055*	?
C=CCNC(=S)Nc1ccc(N(C)C)cc1	nt	0.85	i	nt	nt	nt	nt	nt	nt	nt	nt
COc1ccccc1N1C(=O)C2C(C(=O)c3ccccc3)=NN(c3ccccc3OC)C2C1=O (stereo unspecified)	nt	0.31	?	nt	nt	nt	nt	nt	nt	nt	nt
CCCCCCCCC(=O)NNC(=O)c1c(O)c2ccccc2n(CCC)c1=O	-7	6.3*	i	nt	-0.2	0.007	0.012*	0.032	0.015*	0.023	?
CSc1nsc(N/N=C/c2ccc3c(c2)OCO3)c1C#N	3	8.2*	i	nt	-0.21	0.0095	0.0068	0.035	0.0043	0.02	0.012
CCOc1ccc2nc(NC(=S)N(C)C)sc2c1	-23	nt	i	5	-0.45	0.018*	0.13*	0.033	0.047*	0.057*	0.02*
Cc1cccc(-n2c(Cc3ccccc3)nnc2SCC(=O)N2CCOCC2)c1	2	-0.84	i	17	nt	nt	nt	nt	nt	nt	nt
Fc1c(F)c(F)c(/C=N/NC(=S)Nc2cccnc2)c(F)c1F	8	19*	i	nt	0.31	0.0099	0.03*	0.036	0.015*	?	?
C/C(=N\NC(=O)c1cccc([N+](=O)[O-])c1)c1cccc(NC(=O)C2CC2)c1	-8	nt	i	nt	nt	nt	nt	nt	nt	nt	nt
